# Test results: the supplement of paper PMC6555819
# What was measured:
# Assay in all cases: PBM binding z-score (relative to random genomic background probes); higher = stronger binding; sequences stand for … in GC…GCGATTGACAGCGTAGAATGAAGG
# [1] = tested on: PPARg:RXRa DBDmut IVT, anti-RXR (DBD mutation: RXRa K156A/R161A, NR concentration 270 nM, RXRa partner concentration 90 nM)
# In short: (§1)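 Binding buffer was PBS pH 7.4 with 2% milk, 0.02% Triton X-100, 1 mM DTT, 0.2 mg/mL BSA and 0.4 mg/ml salmon testes DNA. In it, ligand-free nuclear receptor dimers were incubated 1 h on custom Agilent 4×180K protein-binding microarrays carrying double-stranded probes. Antibodies against each partner (one per run) detected binding, and z-scores were calculated against random background probes after regression normalization of scanned fluorescence.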
# [2] = tested on: PPARg:RXRa IVT, anti-PPARg (NR concentration 270 nM, RXRa partner concentration 90 nM)
# In short: as §1
# [3] = tested on: PPARg DBDmut:RXRa IVT, anti-PPARg (DBD mutation: PPARg1 K132A/R137A, NR concentration 270 nM, RXRa partner concentration 90 nM)
# In short: as §1
# [4] = tested on: PPARg DBDmut IVT, anti-PPARg (DBD mutation: PPARg1 K132A/R137A, NR concentration 270 nM)
# In short: as §1
# [5] = tested on: PPARg homodimer (NR concentration 180 nM)
# In short: as §1
# [6] = tested on: PXR:RXRa (NR concentration 270 nM, RXRa partner concentration 90 nM)
# In short: as §1
# [7] = tested on: PXR homodimer (NR concentration 270 nM)
# In short: as §1
# [8] = tested on: RARa:RXR (NR concentration 270 nM, RXRa partner concentration 90 nM)
# In short: as §1
# [9] = tested on: RARa homodimer (NR concentration 270 nM)
# In short: as §1
# [10] = tested on: RARb:RXRa (NR concentration 270 nM, RXRa partner concentration 90 nM)
# In short: as §1
# [11] = tested on: RARb homodimer (NR concentration 270 nM)
# In short: as §1
# [12] = tested on: RARg:RXRa (NR concentration 270 nM, RXRa partner concentration 90 nM)
# In short: as §1
# [13] = tested on: RARg homodimer (NR concentration 270 nM)
# In short: as §1
# [14] = tested on: RXRa DBDmut IVT, anti-RXR (DBD mutation: RXRa K156A/R161A, NR concentration 90 nM)
# In short: as §1
# [15] = tested on: RXRa homodimer (NR concentration 180 nM)
# In short: as §1
# [16] = tested on: THRa:RXRa (NR concentration 90 nM, RXRa partner concentration 90 nM)
# In short: as §1
# [17] = tested on: THRa homodimer (NR concentration 90 nM)
# In short: as §1
# [18] = tested on: VDR homodimer (NR concentration 270 nM)
# In short: as §1
Sequence,PBM binding z-score [1],PBM binding z-score [2],PBM binding z-score [3],PBM binding z-score [4],PBM binding z-score [5],PBM binding z-score [6],PBM binding z-score [7],PBM binding z-score [8],PBM binding z-score [9],PBM binding z-score [10],PBM binding z-score [11],PBM binding z-score [12],PBM binding z-score [13],PBM binding z-score [14],PBM binding z-score [15],PBM binding z-score [16],PBM binding z-score [17],PBM binding z-score [18]
GCTAGTTGATCAGTAAAAGGTCACACACCGGTCG,0.158,1.96,0.246,0.272,2.88,4.83,0.914,5.64,2.24,3.89,4.9,5.1,4.68,0.532,5.54,3.45,1.59,1.8
AATACAGGGTCATTGTAGGCCAGAGTACGCACAG,2.56,4.77,1.99,0.86,2.91,4.83,0.912,4.54,0.607,4.19,3.31,5.16,4.36,4.12,6.15,4.59,0.994,3.75
TCTTGTAGATCAAAGGTAAAGAAAGCCGAAGCCT,2.51,2.4,0.0443,-0.451,0.519,0.378,0.111,0.715,-0.116,0.397,-0.121,0.243,-0.165,0.56,0.881,0.386,-0.548,-0.117
GCGACTGGGGCAAAGCAGGTTATCATAAGGTTGG,4.56,3.61,-0.685,-0.693,-0.345,0.44,-0.841,0.549,-0.943,0.894,0.97,0.559,0.655,-0.0158,0.368,2.9,0.0261,-0.46
ACTCGGAGGACAAAGGACAGAGCTACGCCAGTGA,-0.0501,-0.429,-0.346,-1.22,-0.327,-0.688,-0.112,-0.495,-0.7,1.62,1.11,1,1.64,0.398,0.0489,0.569,-0.18,-0.184
CCTAGTGGGCCATCAGGTCATTGATATCAACGTT,4.56,5.23,-0.169,0.327,1.35,1.62,0.58,1.86,0.517,1.94,2.68,2.11,1.92,0.53,1.45,3.13,2.59,1.43
CCGACAGGGGCATAAGGTTACCATAAGCCAGCCC,-0.166,0.15,-1.21,-1.04,0.637,0.688,-0.195,1.93,-0.124,2.11,2.13,2.36,1.62,0.428,2.01,2.43,1.43,0.293
TCATATAGGTAAACGGTGAAAGTCGGTGTGGTAA,4.37,3.34,1.61,0.702,0.811,0.39,0.405,0.111,0.67,0.522,0.301,0.178,-0.128,1.47,0.601,0.081,0.00294,-0.132
CCTGCTAGGTCAAGGTCAGCTAATCTACAGTATG,4.9,4.64,0.201,-0.28,2.21,3.45,0.401,3.88,1.15,5.09,5.07,5.45,7.01,2.36,4.54,3.97,2.88,1.23
CGTCCTAGGTCAAAGGTCAGTGAAGAGATGACGG,4.39,5.93,0.538,0.49,3.9,6.08,0.262,7.96,1.07,5.64,4.99,7.97,7.18,2.25,9.16,4.54,1.39,1.24
TCGCGGAGGACACGAAGGTCAGAGCTTTCCAGAG,0.6,0.577,-0.818,-2.01,1.37,1.83,0.425,1.74,0.1,3.26,3.67,3.06,3.52,0.372,1.64,2.62,0.443,1.19
TATAGTTGGTCAAAGGTCACACACTCGAAATGCG,2.28,6.4,1.87,3.69,4.52,6.04,1.29,6.91,2.66,5.04,5.04,7.01,6.33,0.941,8.14,4.24,1.79,2.12
ATTTGTAGGTTAGCTGGGGTCATTCAGACTAGGC,5.34,5.05,2.63,3.11,4.33,6.6,4.49,5.99,2.49,3.52,4.03,4.33,2.95,2.56,5.57,5.34,3.84,4.65
TGAATGAGGTTTTAAGATCAGGGAACGTTGCAAA,-0.427,-0.0166,-0.325,-0.224,0.0827,-0.0619,-0.319,0.152,0.043,-0.198,-0.344,-0.157,-0.0698,-0.731,-0.145,0.308,-0.308,-0.172
CAGCCTAGGTCAGGGCCAGTCTAGGAGGAACGTT,1.23,1.44,-1.02,-1.49,0.16,0.386,-0.83,1.06,-0.6,3.28,2.6,2.83,3.7,-0.45,1.5,1.98,0.28,-0.275
CGAACGAGGGCATTAGTTGATAGCAAATGCCGAT,2.78,1.35,-1.12,-0.313,-0.0468,0.174,0.377,0.239,-0.278,1.51,0.501,0.774,1.37,2.96,0.438,0.5,-0.321,1.64
AGTAAAAGTTCAGGACGAGGTAACGTAAAGCACG,-0.481,0.814,0.943,1.31,1.74,2.71,1.45,2.39,0.986,3.85,2.91,4.29,4.25,2.76,2.3,3.78,2.01,1.89
CAAACTAGGTCACGAAAGTTCAAAGTCGAATGAC,8.72,9.1,2.45,4.02,4.73,7.11,8.3,6.02,2.95,5.27,5,6.73,7.67,2.96,5.99,4.31,1.46,4.82
CGAACTAGGTCAGAACGGGACAGTGAAGGATGAT,6.92,7.17,2.46,2.6,1.57,0.217,-0.225,0.856,-0.237,2.75,1.83,2.2,2.96,0.435,1.15,2.84,-0.119,-0.321
GATACAGGGTCAGCTAGAGGCCCGAGTATGGAAA,0.969,2.18,-0.156,-0.833,1.37,1.72,-0.766,2.93,-0.152,3.83,2.47,4.74,3.86,1.21,4.25,2.49,0.0608,0.402
CCGACTGAGGCAAGGTTACCATAACGCACAGCCA,-0.0464,-0.0439,-0.139,-0.814,0.4,0.18,-0.0704,0.645,0.194,0.904,1.01,0.557,0.458,0.18,0.97,1.26,0.413,0.118
TCAGACAGGTGAAGGTACCTCAGGTACGCAGTCG,1.89,0.885,0.0512,-0.186,0.265,0.248,-0.155,0.888,-0.298,0.914,0.421,0.412,0.332,1.1,1.05,0.941,0.205,0.0555
GCTTACGAGTCAAAGGTTATAGCATGAATAGAAT,-0.0786,1.3,0.924,-0.155,0.792,2.73,-0.0683,4.4,-0.195,1.78,1.24,2.58,1.09,0.218,5,1.76,-0.786,-0.176
GCTGCTAGGTCAGGTTGATCAGCTAACGGGTACG,3.25,2.17,-1.1,-0.366,0.196,0.316,-0.392,0.656,-0.919,3.06,2.24,2.65,3.71,0.558,1.14,1.73,0.499,0.442
CGTCCAAGGTCCGCAGGTCAGTGAAAGCGACGTG,0.12,-0.306,-1.07,-1.27,-0.166,0.139,-0.304,0.547,-0.545,1.89,2.24,1.06,1.49,0.0611,0.267,1.04,0.0358,-0.00185
CCTGCTAGGTCGTGGTCAGCTAATCTACAGTATG,1.33,0.742,-0.546,-0.828,0.0786,0.00895,-0.22,0.444,-0.694,1.71,1.21,0.958,1.4,0.759,0.607,0.876,0.18,-0.0912
AGAACGAGGGCACGCTGAGCTGATAGCAGAGTAG,4.56,3.89,0.483,-0.228,0.179,-0.0742,-0.541,0.485,-0.937,2.39,0.904,1.83,2.12,1.48,1.2,1.39,-0.398,0.48
TCTCGGAGGACAGGAAAGGTCAGAGCTCGACATC,1.51,0.852,-0.54,-0.498,2.25,3.36,0.759,3.62,0.692,3.9,4.65,4.1,4.39,0.817,3.83,3.25,0.943,0.606
CCTAGTAGGCCAGGGTCACTCAAGCATTTCGCTT,4.28,4.48,-0.152,-1.37,0.886,2.55,-0.126,2.8,-0.346,2.65,3.03,3.04,2.56,0.104,3.3,2.94,1.18,1.6
